# An excerpt weighted towards active compounds, which were near 5.8% of everything screened.
# KB-V1 MDR tox = qHTS assay for MDR1-selective chemotherapeutics: Primary screen using the drug-selected MDR subline cells KB-V1 | 3.4% of 400,000 active | Potency, µM (doses to about 46.1 µM), most hits filed as cytotoxic | AID 1347076, 2019 | KB-V1 MDR cells viability, CellTiter-Glo, 72 h; note: nearly all actives have a fitted effect of over 60% in size
#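 Cytotoxicity toward P-gp-expressing KB-V1 cells was determined as loss of CellTiter-Glo luminescence after 72 h at 37 degrees C. Compounds were tested in quantitative HTS format across a concentration range, with curves fitted to normalized data.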
# ALOX12 inh = Primary qHTS assay for inhibitors of human arachidonate 12S-lipoxygenase (ALOX12): Round 2; purified 12hLO, xylenol orange hydroperoxide absorbance; AID 1671190, 2021; Potency, µM (top dose mostly 108 µM), most hits filed as inhibitors; 1.1% of 580,000 active; Polyunsaturated fatty acid lipoxygenase ALOX12 (Homo sapiens), P18054
# Target sequence (P18054 whole entry, looked up): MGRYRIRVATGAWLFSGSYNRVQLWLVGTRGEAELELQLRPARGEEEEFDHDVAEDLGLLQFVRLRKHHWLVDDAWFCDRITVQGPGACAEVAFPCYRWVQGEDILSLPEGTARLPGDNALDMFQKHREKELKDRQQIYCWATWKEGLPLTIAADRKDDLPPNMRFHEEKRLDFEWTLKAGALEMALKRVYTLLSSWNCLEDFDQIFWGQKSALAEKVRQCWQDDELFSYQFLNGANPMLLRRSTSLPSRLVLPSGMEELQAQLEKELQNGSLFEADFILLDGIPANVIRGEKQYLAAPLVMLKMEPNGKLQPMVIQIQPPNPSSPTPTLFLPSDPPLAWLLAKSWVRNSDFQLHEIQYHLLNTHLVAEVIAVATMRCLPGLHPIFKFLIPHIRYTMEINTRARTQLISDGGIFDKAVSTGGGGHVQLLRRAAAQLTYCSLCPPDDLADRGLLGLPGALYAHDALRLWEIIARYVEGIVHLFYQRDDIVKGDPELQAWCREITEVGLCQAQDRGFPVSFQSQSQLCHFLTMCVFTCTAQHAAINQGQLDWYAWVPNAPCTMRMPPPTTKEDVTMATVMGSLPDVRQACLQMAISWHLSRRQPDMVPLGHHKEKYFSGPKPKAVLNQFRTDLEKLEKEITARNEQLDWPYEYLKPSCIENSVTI
#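 Hydroperoxide product was detected by ferrous iron/xylenol orange as the 573 to 405 nm absorbance ratio. Arachidonic acid at 40 uM (final) was turned over for 30 min at room temperature by 150 nM human 12hLO, pH 7.0 Hepes buffer, after 15 min compound preincubation.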
# PINK1 modulator = A Quantitative High throughput Screen to Identify Chemical Modulators of PINK1 Expression. PINK1 immunofluorescence, high-content cytometry, 24 h. 0.2% of 410,000 active. Potency, µM (doses to about 76.6 µM), most hits filed as activators; active = well fitted activation curve with a large enough effect; inconclusive = small, poorly fitted or top-dose-only effect; cell line not stated here; note: nearly all actives have a fitted effect of over 65% in size
#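 Fluorescence from anti-PINK1 antibody, together with nuclear and cell stains, was scanned on a laser-scanning cytometer. Before staining, stable-line cells were incubated 24 hours with compounds at 5 concentrations; primary antibody 12 h at 10 degrees C.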
# KB-3-1 cytotox = qHTS assay for MDR1-selective chemotherapeutics: Primary screen using the parental adenocarcinoma cell KB-3-1; KB-3-1 viability, CellTiter-Glo ATP luminescence, 72 h; Potency, µM (highest dose often 46.1 µM), usual class: cytotoxic; 1.4% of 400,000 active; note: nearly all actives have a fitted effect of over 60% in size
#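 72 h, 37 °C compound treatment of KB-3-1 parental cells; CellTiter-Glo added, 10 min, luminescence read. Data corrected against DMSO-only plates and normalized before curve fitting.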
# MCF10A rerep = A quantitative high throughput screen for small molecules that induce DNA re-replication in MCF 10a normal breast cells | MCF 10A DNA re-replication, Hoechst nuclear intensity, 48 h | Potency, µM (doses to about 46.1 µM), most hits filed as activators | 2.9% of 350,000 active; note: nearly all actives have a fitted effect of over 50% in size
# SW480 rereplic = A quantitative high throughput screen for small molecules that induce DNA re-replication in SW480 colon adenocarcinoma cells. 1.8% of 340,000 active. Potency, µM (doses to about 46.1 µM), most hits filed as activators. SW480 DNA re-replication, Hoechst DNA content imaging, 48 h; note: nearly all actives have a fitted effect of over 55% in size
#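 DNA re-replication was detected as more nuclei of elevated Hoechst intensity after 48 hr exposure to compound (23 nL pinned per well of 250 cells).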
# A number is an active result; – = inactive; ? = inconclusive; · = not tested or not shown; ! = a repeat was not active; [ ] = dose if it differs, or a comment. Unless noted, calls come from the whole dose curve; as a rule, active = well fitted curve in the direction sought with a large enough effect; inconclusive = small, poorly fitted or top-dose-only effect, or another doubt; inactive = no such curve, though single readings can be large; an effect the other way counts as inactive or inconclusive.
SMILES,KB-V1 MDR tox,ALOX12 inh,PINK1 modulator,KB-3-1 cytotox,MCF10A rerep,SW480 rereplic
NC(=O)c1sc2nc(-c3ccccc3)c3c(c2c1N)CCCC3,–,–,–,–,20.6µM,14.6µM
CCC(=O)OC1(C)C(=O)C=C2C=C(c3ccc(C#N)cc3)OC=C2C1=O (stereo unspecified),–,5.6µM,–,?,–,–
Cc1cnc(C(=O)NCC23CCC=C2N(C)C(=O)CC3)cn1 (stereo unspecified),·,–,·,·,·,·
COc1cc(C#Cc2c(-c3ccccc3)n(C)c3ccccc23)cc(OC)c1,–,–,–,–,?,–
CC(C)N1C(=O)C2(CCCC2)C1C(=O)N1CCN(C2CCCCC2)CC1 (stereo unspecified),·,–,·,·,·,·
COC(=O)c1ccc(COc2ccccc2/C=N/O)o1,–,–,–,–,–,1.8µM
Cc1cc(=O)oc2cc(OCC(=O)N(C)C3(C#N)CCCCC3)ccc12,·,–,·,·,·,·
CCOC(=O)c1[nH]c(C)c(CCC(=O)N2CCC(C(=O)NCCN(C)C)CC2)c1C,·,–,·,·,·,·
O=[N+]([O-])/C=C/c1cn(Cc2ccc(F)cc2)c2ccccc12,–,3.55µM,–,–,?,?
Cc1cc(NCCCn2ccnc2)n2nc(C)c(-c3ccc(Cl)cc3)c2n1,23µM,–,–,?,–,–
Cc1ccc2oc(-c3cccc(F)c3)cc(=O)c2c1,·,–,·,·,·,·
O=C(CSc1nc2ccc(Cl)cc2[nH]1)N1N=C(c2cccs2)CC1c1ccco1 (stereo unspecified),·,18µM,·,·,·,·
O=C(CCN1C(=O)/C(=C/c2ccccc2F)SC1=S)NCCCn1ccnc1,–,–,–,–,21µM,–
CC(=O)NS(=O)(=O)c1ccc(N=c2ssc3c2-c2ccc(C)cc2NC3(C)C)cc1,–,15.8µM,–,?,?,–
CCn1c(=O)n(CC)c2cc(Sc3ccccc3)c(NC(=O)c3ccccc3OC)cc21,·,–,·,·,·,·
N#Cc1c(NC(=O)/C=C/c2ccco2)sc2c1CCCC2,1µM,35µM,–,0.41µM,?,?
Cc1occc1-c1nc(-c2ccc(Br)cc2)no1,·,–,·,·,·,·
CCOc1ccc(-c2cc(C(=O)N3CCN(c4cccc(C(F)(F)F)c4)CC3)c3ccccc3n2)cc1,?,–,–,5.8µM,·,·
COc1ccc(C(=O)NCCS(=O)(=O)NCc2ccc(F)cc2)cc1,–,–,–,–,–,3.7µM
O=C(OCn1ncc(Br)c(Br)c1=O)c1ccccc1Cl,5.8µM,·,–,18.4µM,7.94µM,5.62µM
COc1ccc(NC(=S)NCCSc2ccc(C)cc2)c(OC)c1,–,35.5µM,–,–,?,–
OCc1cc(-c2ccccc2)n[nH]1,·,–,·,·,·,·
O=C(c1ccccc1)c1nn(-c2ccc(Cl)cc2)cc1C(=O)c1cc2ccccc2oc1=O,7.31µM,–,–,?,?,–
CC(C)(O)CCC(O)[C@](C)(O)C1CC[C@@]2(O)C3=C/C(=N\O)[C@@H]4C[C@@H](O)[C@@H](O)C[C@]4(C)C3CC[C@]12C (stereo partly specified),·,–,·,·,·,·
CCCn1nnc(NC(=O)Cc2ccc(Cl)cc2)n1,–,–,–,?,8.2µM,–
SMILES,KB-V1 MDR tox,ALOX12 inh,PINK1 modulator,KB-3-1 cytotox,MCF10A rerep,SW480 rereplic
Cc1cc(C)cc(NC(=O)Cc2csc(COc3cccc(C)c3)n2)c1,–,50µM,–,–,·,·
O=C(OCc1cnc(Cl)s1)c1ccccc1Cl,–,–,–,–,–,–
Cc1ccc(NC(=O)COC(=O)CCSc2ccc(F)cc2)c(Br)c1,·,–,·,·,·,·
COc1ccc(-c2ccc(-c3noc(-c4ccccc4C)n3)c(OC)n2)cc1,–,–,–,–,15µM,–
CCCCc1cc(C[C@H]2CNCC[C@H]2CC(=O)NCc2cccnc2)no1,·,–,·,·,·,·
CCN1C=C(Cc2ccccc2C)C2=C(C1)C(c1ccccc1C)C(C#N)=C(N)O2 (stereo unspecified),21µM,?,–,?,?,?
Cc1ccc(C)c(N2N=C(C(=O)Nc3ccccc3N3CCOCC3)CCC2=O)c1,·,–,–,·,?,–
O=C(/C=C/c1ccc2c(c1)OCCCO2)OCc1ccccn1,·,–,·,·,·,·
COc1ccc(Cl)cc1Nc1nc(C)nc2c1nnn2Cc1ccccc1,–,–,–,–,?,–
Clc1ccc(/C=C/c2ccc3ccccc3n2)c(Cl)c1,?,·,–,?,·,·
O=C(CCc1nc(-c2ccccc2)no1)NC1CCCN(CCCc2ccccc2)C1 (stereo unspecified),·,–,·,·,·,·
Cn1cc(C(=O)N2CCN(CC(=O)N3CCCC3)CC2)c2ccccc21,·,–,·,·,·,·
CNC(=O)CSc1nnc(-c2ccncc2)n1Cc1ccccc1,–,–,–,–,?,–

# Screens deposited in PubChem BioAssay by National Center for Advancing Translational Sciences (NCATS).
